TRb SRC2 PPI: inhibitors of human thyroid hormone receptor beta-SRC2 interaction; TRbeta-SRC2 peptide binding, fluorescence polarization; receptor liganded with 1 µM T3; Potency, µM (titrated, usually from 106 µM), most hits filed as inhibitors; 280,000 tested, 0.065% active; note: nearly all actives have a fitted effect of over 50% in size
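Human TRb ligand-binding domain (0.6 uM) is mixed with 20 nM Texas Red SRC2 peptide and 1 uM T3; after compound addition and 5 hr at ambient temperature, polarization is measured and normalized to unbound and bound controls.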
APEX1 inh: blocks human APE1 abasic DNA cleavage; 350,000 tested, 0.35% active; recombinant APE1, TAMRA/BHQ-2 abasic DNA cleavage fluorescence; Potency, µM (top dose mostly 65.8 µM), hits mostly inhibitors; P27695; note: nearly all actives have a fitted effect of over 55% in size
Target sequence (P27695 whole entry, looked up): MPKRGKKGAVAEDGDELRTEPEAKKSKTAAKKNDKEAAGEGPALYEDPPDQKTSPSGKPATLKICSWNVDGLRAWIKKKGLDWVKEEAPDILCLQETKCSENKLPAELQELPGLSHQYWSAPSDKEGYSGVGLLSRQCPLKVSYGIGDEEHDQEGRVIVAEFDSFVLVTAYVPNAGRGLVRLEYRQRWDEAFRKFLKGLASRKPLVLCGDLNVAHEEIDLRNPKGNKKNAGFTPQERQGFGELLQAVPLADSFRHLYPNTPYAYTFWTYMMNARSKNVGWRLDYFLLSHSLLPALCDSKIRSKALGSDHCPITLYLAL
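Endonuclease cleavage of a quenched abasic-site DNA duplex (50 nM) by APE1 (0.75 nM) was tracked by TAMRA dequenching. Compounds were preincubated with enzyme 15 min at room temperature; data normalized to buffer-only and DMSO wells plus NSC13755 control.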
TexasRed fluor: counter-screen for TRb-SRC2 inhibitors: fluorescence interference; TRb/SRC2 Texas Red total fluorescence interference; Potency, µM (doses to about 106 µM); 280,000 tested, 0.29% active; active = well fitted curve in either direction with a large enough effect; inconclusive = small, poorly fitted or top-dose-only effect
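Human TRβ ligand-binding domain (0.6 uM) and Texas Red SRC2 peptide (20 nM) in Tris buffer with 1 uM T3 and 5% DMSO were incubated with pinned compound for 5 hr at ambient temperature. Total fluorescence was computed as S + 2P (555/632 nm).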
RECQ1 inh: RECQ1 (human) helicase inhibition; 240,000 tested, 0.54% active; AID 2549; RECQ1 DNA unwinding, red fluorescence kinetic read; Potency, µM (doses to about 57.3 µM), usual class: inhibitors; note: nearly all actives have a fitted effect of over 30% in size
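RECQ1T1 50 nM; forked duplex (20 bp + 30-nt ss tails) 200 nM, ATP 2 mM final; pH 8.0, 2 mM MgCl2, 2.5 ug/ml poly(dI-dC); 15 min compound preincubation; discontinuous kinetic read over 2 h at RT.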
WRN inhibitor: blocks human WRN helicase; WRN helicase unwinding, fluorescent forked duplex, kinetic; Potency, µM (titrated, usually from 114 µM), most hits filed as inhibitors; 360,000 tested, 0.46% active; note: nearly all actives have a fitted effect of over 55% in size
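WRN at 20 nM final was preincubated with compound for 15 min at room temperature; reaction started with 100 nM forked duplex oligonucleotide carrying fluorophore and quencher plus 2 mM ATP (final). Unwinding followed kinetically by red fluorescence (ex 525/em 598 nm).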
BLM inh: Bloom syndrome helicase (human) inhibition | recombinant BLM DNA unwinding, fluorescence dequenching | Potency, µM (top dose mostly 56.1 µM), usual class: inhibitors | 350,000 tested, 0.2% active; note: nearly all actives have a fitted effect of over 35% in size
Large screens that a line does not name were inactive; [ ] = dose if it differs, or a comment. In the library only some 0.91% were active in any assay of this set; here they are far more common. Unless noted, calls come from the whole dose curve; as a rule, active = well fitted curve in the direction sought with a large enough effect; inconclusive = small, poorly fitted or top-dose-only effect, or another doubt; inactive = no such curve, though single readings can be large; an effect the other way counts as inactive or inconclusive.

CC(=O)O[C@H]1C[C@@]2(O)[C@@H](OC(=O)c3ccccc3)C3[C@@](C)([C@@H](O)C[C@H]4OC[C@@]34OC(C)=O)[C@@H](O)[C@H](OC(C)=O)C(=C1C)C2(C)C (stereo partly specified)	none (no result: TRb SRC2 PPI, TexasRed fluor, RECQ1 inh)
Cn1c(-n2cccc2)c(-c2c(-c3ccccc3)[nH]c3c2c(=O)n(C)c(=O)n3C)c(=O)n(C)c1=O	TexasRed fluor 25119µM[quencher] (no result: APEX1 inh, RECQ1 inh, WRN inhibitor)
C=CCn1c(NC(=O)c2ccccc2Cl)c(C#N)c2nc3ccccc3nc21	TRb SRC2 PPI inconclusive, RECQ1 inh inconclusive, BLM inh 1µM
O=C(O)c1cccc(-c2noc(-c3ccccc3F)n2)c1	none (no result: TRb SRC2 PPI, APEX1 inh, TexasRed fluor, RECQ1 inh, WRN inhibitor)
COc1cccc(Cn2ncc3c4sc(B(O)O)cc4n(C)c3c2=O)c1	APEX1 inh 9.47µM (no result: TRb SRC2 PPI, TexasRed fluor, RECQ1 inh, WRN inhibitor, BLM inh)
COc1ccccc1N1CCN(C(=O)CNS(=O)(=O)c2ccc(Br)s2)CC1	TRb SRC2 PPI inconclusive, TexasRed fluor 79.4µM[quencher] (no result: RECQ1 inh)
COC(=O)c1cn(C)c2ccc(S(=O)(=O)N3CCOCC3)cc2c1=O	none
CCN(CC)S(=O)(=O)c1ccc(C(=O)NCc2ccc3c(c2)cc(C)n3C)cc1	TRb SRC2 PPI 39.8µM, TexasRed fluor 44.7µM[fluorescent], WRN inhibitor 50.1µM
Cc1c(Cl)cccc1Cl	none (no result: APEX1 inh, RECQ1 inh, WRN inhibitor, BLM inh)
O=[N+]([O-])c1ccccc1-c1ccc(/C=N/n2cnnc2)o1	none
Nc1ccc(/C=C/c2ccc(N)cc2S(=O)(=O)O)c(S(=O)(=O)O)c1	none (no result: TRb SRC2 PPI, APEX1 inh, TexasRed fluor, RECQ1 inh, WRN inhibitor)
COC(=O)c1cc2sc(Cl)cc2n1Cc1nc(-c2ccccc2F)oc1C	TexasRed fluor 25µM[quencher] (no result: APEX1 inh, RECQ1 inh, WRN inhibitor)
Cc1c(Cl)cccc1NC(=O)C1CCN(c2ncnc3c2nc2n3CCCCC2)CC1	TexasRed fluor 20µM[quencher] (no result: APEX1 inh, RECQ1 inh, WRN inhibitor)
Cn1c2ccccc2c(=O)n2c(=O)c3ccccc3cc12	APEX1 inh inconclusive, BLM inh 25µM (no result: WRN inhibitor)
COC1=C(N)C(=O)c2nc(-c3nc(C(=O)O)c(C)c(-c4ccc(OC)c(OC)c4O)c3N)ccc2C1=O	WRN inhibitor inconclusive, BLM inh 3.55µM
CCOC(=O)C1C(=O)C=C(/C=C/c2ccc(N(C)C)cc2)CC1c1ccccc1 (stereo unspecified)	WRN inhibitor 50µM, BLM inh inconclusive
CCCCN(C)C1=CC2=CC(=C(C#N)C#N)CCC2CC1 (stereo unspecified)	RECQ1 inh 14.1µM, WRN inhibitor inconclusive, BLM inh 12.6µM
CC(C)(C)C(=O)OCC(=O)[C@H]1CC[C@H]2[C@@H]3CCC4=CC(=O)CC[C@]4(C)[C@H]3CC[C@]12C	none (no result: TRb SRC2 PPI, TexasRed fluor, RECQ1 inh, WRN inhibitor, BLM inh)
CCN(CC)C1=CC2=CC(=C(C#N)C#N)CCC2CC1 (stereo unspecified)	none
CCOc1ccc2noc3c2c1C(=O)c1ccccc1-3	TRb SRC2 PPI 50.1µM, TexasRed fluor inconclusive
CC(C)c1ccc(OCC(=O)N(c2ccccn2)C2CCCCC2)cc1	TexasRed fluor 5.6µM[quencher]
CCC1CN(C(=O)N2CCC(C(=O)N3CCN(c4ccccc4F)CC3)CC2)c2ccccc2O1 (stereo unspecified)	TexasRed fluor 0.014µM[quencher] (no result: APEX1 inh, RECQ1 inh, WRN inhibitor)
CCCCOCCOCCOC(=O)CCCCC(=O)OCCOCCOCCCC	none (no result: APEX1 inh, RECQ1 inh, WRN inhibitor, BLM inh)
O=S(=O)(Nc1ccc(O)c2ccccc12)c1cccs1	WRN inhibitor 50µM (no result: TRb SRC2 PPI, TexasRed fluor, RECQ1 inh)
O=[N+]([O-])c1cc(/C=N/n2c(-c3ccncc3)n[nH]c2=S)ccc1Cl	RECQ1 inh 4.47µM, WRN inhibitor inconclusive
COc1cccc(CNC(=O)Cn2ncc3c4ccccc4n(C)c3c2=O)c1	none (no result: APEX1 inh, RECQ1 inh, WRN inhibitor)
COc1cc(-c2oc3ccc(C)cc3c(=O)c2O)cc(OC)c1OC	none (no result: APEX1 inh, RECQ1 inh, WRN inhibitor)
Cc1ccccc1Cn1cc(CCC(=O)NCc2cccc(Br)c2)c2ccccc21	none (no result: APEX1 inh, RECQ1 inh, WRN inhibitor)
Cn1nccc1C(=O)N(CCN1CCCCC1)CC1CCCN(C2CCCC2)C1 (stereo unspecified)	none (no result: TRb SRC2 PPI, TexasRed fluor, RECQ1 inh)
COc1cc(-c2ccc(Nc3ccccc3C(=O)O)c(OC)c2)ccc1Nc1ccccc1C(=O)O	RECQ1 inh inconclusive, WRN inhibitor 31.6µM
O=C(c1ccco1)N(c1ccccn1)c1ccccn1	none
O=C1CC(c2ccc(Cl)cc2)c2cc3c(cc2N1)OCCO3 (stereo unspecified)	none (no result: APEX1 inh, RECQ1 inh, WRN inhibitor)
O=C(Nc1cc(C(F)(F)F)cc(C(F)(F)F)c1)Nc1cnn(-c2ccc([N+](=O)[O-])cc2)c1C(F)(F)F	none
CC(=O)c1sc2nc(CSc3nnnn3-c3ccccc3)[nH]c(=O)c2c1C	WRN inhibitor 28µM, BLM inh 16µM
CC(Oc1ccc(Cl)cc1Cl)C(=O)OCC(=O)c1c(N)n(C)c(=O)n(C)c1=O (stereo unspecified)	none (no result: TRb SRC2 PPI, TexasRed fluor, RECQ1 inh, BLM inh)
CCCCNc1c2c3c(cccc3n(C)c1=O)C(=O)c1ccccc1-2	RECQ1 inh 32µM, WRN inhibitor inconclusive
